Experimental data: PubChem BioAssay (Tox21)
Several values for one entry are separate records, joined by “and”; a condition that tells them apart may be missing. Identical values can stand only once. Records with an inconclusive call do not appear. Entries that show only a call come without a potency. The source holds several records for some structures; these can differ, active in one and inactive in another. Activity calls are given as the source filed them. Calls come from the whole dose curve; as a rule, active = well fitted cell-killing curve with a large enough effect in the repeat runs; inconclusive = weak or mixed curves, or effect the other way; inactive = flat fitted curve, though single readings scatter.

Assay: qHTS assay to identify small molecule antagonists of the estrogen receptor alpha (ER-alpha) signaling pathway using the BG1 cell line - cell viability counter screen (AID 743081);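 note: compound given together with 17beta-estradiol as the ER stimulus; nearly all actives have a fitted effect of over 45% in size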
Conditions: BG1Luc4E2 viability, CellTiter-Fluor, 22 h; series mostly up to 70.3 µM
Potency is the fitted concentration of half-maximal effect.

Row | Structure (SMILES) | Potency
1 | NC12CC3CC(CC(C3)C1)C2 | inactive
2 | CCCCCCCCCCCCCC[P+](CCCC)(CCCC)CCCC | 17.1 µM (active) and 15.4 µM (active)
3 | Nc1cc(S(=O)(=O)O)cc2cc(S(=O)(=O)O)cc(O)c12 | inactive
4 | O=C(O)c1cc(Cl)cc(Cl)c1 | inactive
5 | Oc1c(Cl)cc(Cl)cc1Sc1cc(Cl)cc(Cl)c1O | inactive
6 | N[C@@H]1CONC1=O | inactive
7 | Nc1ccc2cc3ccccc3cc2c1 | inactive
8 | Cc1c(O)cccc1C(=O)N[C@@H](CSc1ccccc1)[C@H](O)CN1C[C@H]2CCCC[C@H]2C[C@H]1C(=O)NC(C)(C)C | 18.8 µM (active) and 26.6 µM (active)
9 | CCCCC(CC)COC(=O)CC(C(=O)OCC(CC)CCCC)S(=O)(=O)O (stereo unspecified) | inactive
10 | CC(=O)O[C@]1(C(C)=O)CC[C@H]2[C@@H]3C[C@H](C)C4=CC(=O)CC[C@]4(C)[C@H]3CC[C@@]21C | inactive
11 | C/C=C/c1ccc(OCC)c(O)c1 | inactive
12 | CCN(CC)C(=S)SSC(=S)N(CC)CC | inactive
13 | CC(C)CCOCc1ccccc1 | inactive
14 | CC(=O)Nc1ccc(C(=O)CCl)cc1 | inactive
15 | O=Cc1ccc(Cl)cc1 | inactive
16 | CCCN[C@H]1CCc2nc(N)sc2C1 | inactive

Row | Structure (SMILES) | Potency
17 | O | inactive
18 | CCc1cc(C(C)(C)C)c(O)c(C(C)(C)C)c1 | inactive
19 | CC(C)(C)NCC(O)c1cc(O)cc(O)c1 (stereo unspecified) | inactive
20 | c1ccc2c(c1)-c1cccc3c1c-2cc1ccccc13 | inactive
21 | CC1COc2c(N3CCN(C)CC3)c(F)cc3c(=O)c(C(=O)O)cn1c23 (stereo unspecified) | inactive
22 | Nc1ccc(O)cc1 | inactive and 63.5 µM (active)
23 | CC(C)(C)c1ccccc1 | inactive
24 | C1COC(NC(C2CC2)C2CC2)=N1 | inactive
25 | CC[C@@H](N)CO | inactive
26 | CC(COc1ccccc1)N(CCCl)Cc1ccccc1 (stereo unspecified) | inactive
27 | CCCOC(=O)c1cc(O)c(O)c(O)c1 | inactive
28 | CC(=O)CC(=O)Nc1ccc2[nH]c(=O)[nH]c2c1 | inactive
29 | CC(C)(C)NC(=O)[C@@H]1CN(Cc2cccnc2)CCN1C[C@@H](O)C[C@@H](Cc1ccccc1)C(=O)N[C@H]1c2ccccc2C[C@H]1O | inactive
30 | C[N+]1([O-])CCOCC1 | inactive
31 | OCCN1CCNCC1 | inactive
